Structures are written as SMILES.

For the first experiment, the target named is Vascular endothelial growth factor receptor 3 (Homo sapiens) (UniProt P35916). The conditions noted are these: at 0.1 µM.
Vascular endothelial growth factor receptor 3 (Homo sapiens), sequence (P35916 whole entry): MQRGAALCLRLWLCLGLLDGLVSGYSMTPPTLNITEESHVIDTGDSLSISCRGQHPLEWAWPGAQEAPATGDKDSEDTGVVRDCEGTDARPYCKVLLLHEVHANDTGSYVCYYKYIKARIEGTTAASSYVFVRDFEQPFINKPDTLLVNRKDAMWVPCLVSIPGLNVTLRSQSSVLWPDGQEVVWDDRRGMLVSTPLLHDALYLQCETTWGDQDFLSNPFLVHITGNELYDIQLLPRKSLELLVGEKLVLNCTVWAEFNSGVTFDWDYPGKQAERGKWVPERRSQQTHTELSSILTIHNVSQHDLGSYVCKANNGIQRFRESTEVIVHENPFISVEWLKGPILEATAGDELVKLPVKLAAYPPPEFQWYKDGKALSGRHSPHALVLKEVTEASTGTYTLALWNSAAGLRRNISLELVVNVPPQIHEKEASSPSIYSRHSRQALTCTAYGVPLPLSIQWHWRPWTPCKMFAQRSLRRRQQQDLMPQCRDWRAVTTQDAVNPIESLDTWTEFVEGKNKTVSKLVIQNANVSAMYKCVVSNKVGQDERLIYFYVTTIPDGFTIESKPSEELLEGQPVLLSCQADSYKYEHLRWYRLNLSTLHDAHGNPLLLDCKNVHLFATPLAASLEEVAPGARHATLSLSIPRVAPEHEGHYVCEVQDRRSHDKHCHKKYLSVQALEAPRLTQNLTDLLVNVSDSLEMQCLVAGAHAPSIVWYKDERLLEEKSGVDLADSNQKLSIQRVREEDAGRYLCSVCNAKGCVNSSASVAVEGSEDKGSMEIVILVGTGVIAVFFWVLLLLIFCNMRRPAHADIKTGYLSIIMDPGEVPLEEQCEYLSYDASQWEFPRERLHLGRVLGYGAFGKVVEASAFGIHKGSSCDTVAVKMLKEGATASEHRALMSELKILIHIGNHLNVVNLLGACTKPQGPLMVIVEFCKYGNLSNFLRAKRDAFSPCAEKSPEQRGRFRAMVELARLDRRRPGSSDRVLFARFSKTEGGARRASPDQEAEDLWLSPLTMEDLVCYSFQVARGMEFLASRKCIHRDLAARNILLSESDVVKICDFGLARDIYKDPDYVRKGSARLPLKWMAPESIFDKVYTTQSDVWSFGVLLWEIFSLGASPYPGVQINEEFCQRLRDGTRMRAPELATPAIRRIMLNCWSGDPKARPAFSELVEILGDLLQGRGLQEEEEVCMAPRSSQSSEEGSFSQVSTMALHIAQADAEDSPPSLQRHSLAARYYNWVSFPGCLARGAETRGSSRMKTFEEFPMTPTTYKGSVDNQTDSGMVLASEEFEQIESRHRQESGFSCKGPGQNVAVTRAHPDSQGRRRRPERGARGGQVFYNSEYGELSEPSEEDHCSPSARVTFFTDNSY
As a reminder, the inhibition is the relative decrease from the control value, in per cent. For the compound `Fc1ccc(-c2c(-c3ccncc3)nc3n2CCS3)cc1`, the inhibition was -5.59%.
On the same count and under the same terms, the result for `C/C(Nc1ccc(S(N)(=O)=O)cc1)=C1/C(=O)Nc2ccccc21` reads 7.83%.
Same read-out and setting: the result for `C[C@@H](Oc1cc(-n2cnc3ccc(OC4CCN(C)CC4)cc32)sc1C(N)=O)c1ccccc1Cl` reads -3.01%; that for `CCS(=O)(=O)c1ccc(OC)c(Nc2ncc(-c3ccccc3Cl)o2)c1`, 7.55%.
Still for that read-out and setting: next, `COc1cc(N2CCN(C(C)C)CC2)ccc1Nc1nc(Nc2ccc(F)cc2C(=O)NC[C@@H](O)CO)c2cc[nH]c2n1`: -9.16%; `Cc1nnc(-c2ccc(C)c(-c3ccc(C(=O)NCc4ccc(Cl)cc4)cc3)c2)o1`: -5.22%; `COc1ccc2ncn(-c3cc(O[C@H](C)c4ccccc4Cl)c(C(N)=O)s3)c2c1`: -5.28%.
For `COc1cc(Nc2ncc3c(C)nc(-c4cccc(Oc5ccccc5)c4)n3n2)cc(OC)c1OC`, the inhibition was -1.15%.
Same read-out and setting: the result for `CS(=O)(=O)CCNCc1ccc(-c2ccc3ncnc(Nc4ccc(OCc5ccccc5)c(Br)c4)c3c2)o1` reads -7.55%; that for `COc1cc2ncn(-c3cc(OCCc4ccccc4)c(C(N)=O)s3)c2cc1OC`, 1.49%; that for `O=C(NCC1CC1)c1ccc(-c2cccc(C(=O)NC3CC3)c2)cc1`, 1.32%.
Same read-out and setting: next, `Clc1ccc(CNc2nccc(-c3cnn4ncccc34)n2)cc1`: -1.51%.
Same read-out and setting: next, `COc1ccc2cc(-c3c(-c4ccncc4)nc(-c4ccc([S+](C)[O-])cc4C)n3C)ccc2c1` (stereo unspecified): 2.68%; `c1ccc(-c2n[nH]cc2-c2ccnc(-c3ccc(OCCN4CCOCC4)cc3)c2)nc1`: -0.95%; `COc1cc2ncn(-c3cc(OCc4cccs4)c(C(N)=O)s3)c2cc1OC`: -6.1%.
Turning to `C#Cc1cccc(Nc2ncnc3ccc(OCCCCNCCS(C)(=O)=O)cc23)c1`, the inhibition is -5.89%.
`COC(=O)Nc1nc2ccc(Sc3ccc(NC(=O)Nc4cc(C(F)(F)F)ccc4F)cc3)cc2[nH]1`: the inhibition is 14.8%.
Same read-out and setting: the result for `CCc1nccc2c1nc(-c1nonc1N)n2CC` reads -0.59%; that for `COc1cc(Nc2ncc3c(C)nc(-c4cccc(C(F)(F)F)c4)n3n2)cc(OC)c1OC`, -1.5%.
With `O=C1Nc2ccc(I)cc2C1=Cc1cc(Br)c(O)c(Br)c1`, the inhibition is 0.19%.
On the same count and under the same terms, next, `COc1cc2ncn(-c3cc(OCc4ccccc4C(F)(F)F)c(C(C)=O)s3)c2cc1OC`: 3.53%; `O=C(Nc1ccc(Oc2ccc3[nH]c(NC(=O)c4ccccc4)nc3c2)cc1)Nc1cc(C(F)(F)F)ccc1F`: 14.1%.
Same read-out and setting: the result for `c1ccc(Oc2ccc(Nc3ncc(-c4ccccc4)o3)cc2)cc1` reads 3.08%.
The same measure, in the same setting: the result for `Fc1ccc(-c2ncn(CCCN3CCOCC3)c2-c2ccncc2)cc1` reads 0.07%.
For the compound `CCS(=O)(=O)c1ccc(OC)c(Nc2ncc(-c3cccc(-c4ccccc4F)c3)o2)c1`, the inhibition was found to be 41%.
Still for that read-out and setting: the result for `Fc1ccc(-c2nc3n(c2-c2ccncc2)CCS3)cc1` reads -8.43%; that for `C[C@@H](Oc1cc(-n2cnc3ccc(OCC4CCN(C)CC4)cc32)sc1C(N)=O)c1ccccc1Cl`, 5.35%; that for `FC(F)(F)c1cccc(Nc2nccc(-c3cnn4nc(-c5ccccc5)ccc34)n2)c1`, -0.18%.

A further experiment has the same target. The conditions noted are these: at 1 µM.
Turning to `C/C(Nc1ccc(S(N)(=O)=O)cc1)=C1/C(=O)Nc2ccccc21`, the inhibition was found to be 32.9%.
Same read-out and setting: the result for `C[C@@H](Oc1cc(-n2cnc3ccc(OC4CCN(C)CC4)cc32)sc1C(N)=O)c1ccccc1Cl` reads 13.8%.
Same read-out and setting: next, `CCS(=O)(=O)c1ccc(OC)c(Nc2ncc(-c3ccccc3Cl)o2)c1`: 29.9%; `COc1ccc2ncn(-c3cc(O[C@H](C)c4ccccc4Cl)c(C(N)=O)s3)c2c1`: 4.48%; `COc1cc(Nc2ncc3c(C)nc(-c4cccc(Oc5ccccc5)c4)n3n2)cc(OC)c1OC`: 0.93%.
Still for that read-out and setting: the result for `CN(C)CCCNc1nccc(-c2c(-c3ccc(F)cc3)nn3cc(C(F)(F)F)ccc23)n1` reads -6.61%.
For `CS(=O)(=O)CCNCc1ccc(-c2ccc3ncnc(Nc4ccc(OCc5ccccc5)c(Br)c4)c3c2)o1`, the inhibition was -9.98%.
As to `COc1cc2ncn(-c3cc(OCCc4ccccc4)c(C(N)=O)s3)c2cc1OC`, the inhibition was found to be 21%.
Same read-out and setting: next, `O=C(NCC1CC1)c1ccc(-c2cccc(C(=O)NC3CC3)c2)cc1`: 1.97%.
Regarding `CN1CCN(CCCNc2nc3ccc(Oc4ccc(NC(=O)Nc5cc(C(F)(F)F)ccc5F)cc4)cc3[nH]2)CC1`, the inhibition was -0.49%.
On the same count and under the same terms, next, `CN(C)c1ccc2c(c1)/C(=C/Nc1ccc(S(N)(=O)=O)cc1)C(=O)N2`: 55%; `Clc1ccc(CNc2nccc(-c3cnn4ncccc34)n2)cc1`: 1.12%; `COc1cccc(-n2cnc3c(N/N=C/c4ccncc4)ncnc32)c1`: -4.88%.
`COc1ccc2cc(-c3c(-c4ccncc4)nc(-c4ccc([S+](C)[O-])cc4C)n3C)ccc2c1` (stereo unspecified): the inhibition turned out to be 9.41%.
As for `c1ccc(-c2n[nH]cc2-c2ccnc(-c3ccc(OCCN4CCOCC4)cc3)c2)nc1`, the inhibition turned out to be 8.44%.
With `COc1cc2ncn(-c3cc(OCc4cccs4)c(C(N)=O)s3)c2cc1OC`, the inhibition worked out at 34.7%.
Same read-out and setting: next, `CNC(=O)c1cncc(/C=C/c2c(C)cccc2C)c1`: -8.92%; `COC(=O)Nc1nc2ccc(Sc3ccc(NC(=O)Nc4cc(C(F)(F)F)ccc4F)cc3)cc2[nH]1`: 21.7%; `CCc1nccc2c1nc(-c1nonc1N)n2CC`: 3.19%.
Still for that read-out and setting: next, `COc1cc(Nc2ncc3c(C)nc(-c4cccc(C(F)(F)F)c4)n3n2)cc(OC)c1OC`: 2.6%.
Still for that read-out and setting: next, `O=C1Nc2ccc(I)cc2C1=Cc1cc(Br)c(O)c(Br)c1`: -3.58%; `COc1cc2ncn(-c3cc(OCc4ccccc4C(F)(F)F)c(C(C)=O)s3)c2cc1OC`: 5.96%; `O=C(Nc1ccc(Oc2ccc3[nH]c(NC(=O)c4ccccc4)nc3c2)cc1)Nc1cc(C(F)(F)F)ccc1F`: 36.2%.
In the case of `c1ccc(Oc2ccc(Nc3ncc(-c4ccccc4)o3)cc2)cc1`, the inhibition amounted to 1.93%.
Same read-out and setting: the result for `Fc1ccc(-c2ncn(CCCN3CCOCC3)c2-c2ccncc2)cc1` reads 0.05%; that for `CCS(=O)(=O)c1ccc(OC)c(Nc2ncc(-c3cccc(-c4ccccc4F)c3)o2)c1`, 82.8%.
On the same count and under the same terms, the result for `C[C@@H](Oc1cc(-n2cnc3ccc(OCC4CCN(C)CC4)cc32)sc1C(N)=O)c1ccccc1Cl` reads 23.9%.
Still for that read-out and setting: next, `FC(F)(F)c1cccc(Nc2nccc(-c3cnn4nc(-c5ccccc5)ccc34)n2)c1`: 6.91%.
